Measured values: PubChem BioAssay AID1159580 (chemical genetic matrix, 2015)
Several values for one entry are separate records, joined by “and”; a condition that tells them apart may be missing. Equal entries are not always repeated. Screen size: about 5,500 compounds; about 2,000 (36%) were called active. Not shown: some 18% with an inconclusive outcome. Rule as the data show it: active = normalized growth mostly below about 0.91 (no sharp cut-off); inconclusive = no clear call, values can overlap the other calls; inactive = mostly above about 0.92. The list shows a part of the results.

Assay: chemical genetic growth profiling, strain panel (AID 1159580);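 also: tested at 20 µM; growth read once vehicle control cultures reached saturation at 30 °C; 1 = growth at the plate median or of vehicle wells; lower values mean less growth of the strain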
Settings: S. cerevisiae deletion strains, growth OD

Measured: normalized growth

O=C(O)c1ccccc1-c1c2cc(Br)c(=O)cc-2oc2[c]([Hg])c(O)c(Br)cc12
active: locus YAL013W, strain DEP1, stronger effect = lower value 0.0843 | locus YBR021W, strain FUR4, stronger effect = lower value 0.61 | locus YBR279W, strain paf1, stronger effect = lower value 0.594 | locus YDL035C, strain GPR1, stronger effect = lower value 0.453 | locus YDL134C, strain PPH21, stronger effect = lower value 0.102 | locus YDL185W, strain tfp1, stronger effect = lower value 0.622 | locus YDL192W, strain arf1, stronger effect = lower value 0.0635 | locus YDR137W, strain rgp1, stronger effect = lower value 1.2 [resistant] | locus YDR150W, strain NUM1, stronger effect = lower value 0.732 | locus YDR162C, strain NBP2, stronger effect = lower value 0.736 | locus YDR318W, strain mcm21, stronger effect = lower value 0.07 | locus YDR388W, stronger effect = lower value 0.0603 | locus YDR502C, strain sam2, stronger effect = lower value 0.814 | locus YER110C, stronger effect = lower value 0.655 | locus YER167W, strain BCK2, stronger effect = lower value 0.0686 | locus YGL078C, strain dbp3, stronger effect = lower value 0.0613 | locus YGL086W, strain mad1, stronger effect = lower value 0.0593 | locus YGL248W, strain PDE1, stronger effect = lower value 0.0521 | locus YGR078C, strain PAC10, stronger effect = lower value 0.369 | locus YGR135W, strain pre9, stronger effect = lower value 0.0708 | locus YGR229C, strain SMI1, stronger effect = lower value 0.106 | locus YGR252W, strain gcn5, stronger effect = lower value 0.178 | locus YHR013C, strain ard1, stronger effect = lower value 0.121 | locus YHR030C, strain SLT2, stronger effect = lower value 0.146 and 0.163 | locus YHR079C, strain IRE1 (second series), stronger effect = lower value 0.884 | locus YHR079C, strain IRE1, stronger effect = lower value 0.406 | locus YHR094C, strain hxt1, stronger effect = lower value 0.0904 | locus YHR200W, strain rpn10, stronger effect = lower value 0.0659 | locus YIL066C, strain RNR3, stronger effect = lower value 0.0637 | locus YIL073C, strain SPO22, stronger effect = lower value 0.127 | locus YIL125W, strain kgd1, stronger effect = lower value 0.0621 | locus YJL168C, strain set2, stronger effect = lower value 0.0944 | locus YJR066W, strain TOR1, stronger effect = lower value 0.439
0.834 (inactive) and 0.144 (active): locus YJL095W, strain BCK1, stronger effect = lower value
inactive: locus YAL021C, strain ccr4, stronger effect = lower value 1.01 | locus YAL026C, strain drs2, stronger effect = lower value 1.04 | locus YAL030W, strain snc1, stronger effect = lower value 1.03 | locus YBL061C, strain skt5, stronger effect = lower value 1.04 | locus YBR009C, strain hhf1, stronger effect = lower value 1.03 | locus YBR023C, strain chs3, stronger effect = lower value 1.04 | locus YBR171W, strain sec66, stronger effect = lower value 1.06 | locus YBR229C, strain ROT2, stronger effect = lower value 0.972 | locus YBR231C, strain swc5, stronger effect = lower value 1.04 | locus YCL011C, strain gbp2, stronger effect = lower value 1.05 | locus YCL016C, strain dcc1, stronger effect = lower value 1.06 | locus YCL029C, strain bik1, stronger effect = lower value 0.996 | locus YCR088W, strain abp1, stronger effect = lower value 1.03 | locus YDL005C, strain med2, stronger effect = lower value 1.02 | locus YDL040C, strain nat1, stronger effect = lower value 1.05 | locus YDL074C, strain BRE1, stronger effect = lower value 0.866 | locus YDL101C, strain DUN1, stronger effect = lower value 0.936 | locus YDR001C, strain nth1, stronger effect = lower value 1.04 | locus YDR069C, strain doa4, stronger effect = lower value 1.02 | locus YDR101C, strain arx1, stronger effect = lower value 1.01 | locus YDR159W, strain sac3, stronger effect = lower value 1.05 | locus YDR195W, strain ref2 0.982 | locus YDR297W, strain sur2, stronger effect = lower value 1.04 | locus YDR334W, strain swr1, stronger effect = lower value 1.03 | locus YDR335W, strain msn5, stronger effect = lower value 1.03 | locus YDR392W, strain spt3, stronger effect = lower value 0.796 | locus YEL003W, strain gim4, stronger effect = lower value 1.02 | locus YEL037C, strain rad23, stronger effect = lower value 1.03 | locus YEL061C, strain CIN8 (second series), stronger effect = lower value 1.05 | locus YEL061C, strain CIN8, stronger effect = lower value 0.984 | locus YER015W, strain faa2, stronger effect = lower value 1.04 | locus YER016W, strain bim1, stronger effect = lower value 1.06 | locus YER111C, strain swi4, stronger effect = lower value 1.03 | locus YER155C, strain BEM2 (second series), stronger effect = lower value 1.03 | locus YER155C, strain BEM2, stronger effect = lower value 1.02 | locus YFR010W, strain ubp6, stronger effect = lower value 1.02 | locus YGL167C, strain pmr1, stronger effect = lower value 1.06 | locus YGL173C, strain kem1, stronger effect = lower value 0.973 | locus YGL227W, strain vid30, stronger effect = lower value 1.05 | locus YGL240W, strain doc1, stronger effect = lower value 1 | locus YGL253W, strain hxk2, stronger effect = lower value 1.02 | locus YHR027C, strain rpn1, stronger effect = lower value 1.01 | locus YHR129C, strain ARP1, stronger effect = lower value 0.939 | locus YHR142W, strain chs7, stronger effect = lower value 0.951 | locus YIR030C, strain dcg1, stronger effect = lower value 1 | locus YJL092W, strain hpr5, stronger effect = lower value 1.04 | locus YJL095W, strain BCK1 (second series), stronger effect = lower value 1.03 | locus YJL115W, strain asf1, stronger effect = lower value 1.03 | locus YJL129C, strain trk1, stronger effect = lower value 1.12 | locus YJL134W, strain LCB3, stronger effect = lower value 1.02 | locus YJL154C, strain vps35, stronger effect = lower value 1.04 | locus YJL164C, strain tpk1, stronger effect = lower value 1.01 | locus YJL166W, strain qcr8, stronger effect = lower value 1.02 | locus YJL187C, strain SWE1 (second series), stronger effect = lower value 0.955 | locus YJL187C, strain SWE1, stronger effect = lower value 1.01 | locus YJR043C, strain POL32, stronger effect = lower value 0.868 | locus YJR075W, strain HOC1, stronger effect = lower value 0.946
